# Screening results from PubChem BioAssay.
# Sfp PPTase inh: blocks B. subtilis Sfp PPTase activity; Potency, µM, without a hit: largest response in the series, negative = inhibition, hits mostly inhibitors; Q9F4F7; AID 1490; Biochemical Sfp PPTase activity, qHTS; actives 3.5% (n = 310,000);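 also: the enzyme is Sfp with the accession as filed and its product quenches rhodamine fluorescence; 0% = enzyme reaction without inhibitor and -100% = no enzyme wells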
#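 With Hepes-Na pH 7.6 buffer containing 10 mM MgCl2, Sfp (15 nM) modified BHQ-2-YbbR (12.5 uM) using rhodamine-CoA (5 uM). Two reads 30 minutes apart at 525/598 nm yielded each well's rate.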
# BAZ2B inh: BAZ2B (human) inhibition; Q9UIF8; AlphaScreen BAZ2B-H3K14Ac peptide displacement; Potency, µM (series often up to 114 µM), for the others: top-dose activity change, negative = inhibition, hits mostly inhibitors; actives 4.4% (n = 360,000); also: % is scaled to controls: 0 for no effect and ±100 for the full control effect; nearly all actives have a fitted effect of over 60% in size
#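 AlphaScreen luminescence quantifies BAZ2B engagement of H3K14Ac peptide; the protein and biotinylated peptide are both at 50 nM final, buffer PBS pH 7.4 with 0.01% Tween-20, all steps at room temperature.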
# JMJD2A Tudor: inhibitors of human JMJD2A Tudor domain | O75164 | AlphaScreen JMJD2A-Tudor / H3K4me3 peptide binding | Potency, µM (doses to about 114 µM), inactives show at the top dose activity change, negative = inhibition, most hits filed as inhibitors | actives 4.4% (n = 390,000); also: % is scaled to controls: 0 for no effect and ±100 for the full control effect; nearly all actives have a fitted effect of over 50% in size
# G9a inh: blocks human histone lysine methyltransferase G9a; Potency, µM (highest dose often 102 µM), without a hit: at the top dose activity, negative = inhibition, most hits filed as inhibitors; G9a H3K9 monomethylation, AlphaScreen, 2 h; actives 8.8% (n = 350,000); AID 504332; also: % is scaled to controls: 0 for no effect and ±100 for the full control effect; nearly all actives have a fitted effect of over 75% in size
#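 G9a (20 nM) was preincubated 15 min with compound, then reacted 2 h at room temperature with 500 nM biotin-H3K9 peptide and 20 µM SAM. Monomethyl-H3K9 detected by AlphaScreen using anti-H3K9me1 antibody.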
# HP1b binding inh: HP1-beta chromodomain-methylated histone interaction inhibition; AlphaScreen HP1-beta / biotin-H3K9me3 peptide binding; Potency, µM (series often up to 114 µM), for the others: at the top dose activity change, negative = inhibition, hits mostly inhibitors; actives 0.56% (n = 390,000); AID 540317; also: nearly all actives have a fitted effect of over 70% in size
#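 AlphaScreen: HP1-beta (50 nM) preformed 30 min with biotin-H3(1-18)K9me3 peptide (50 nM) in PBS pH 7.4, 0.01% Tween-20. Compound added for 30 min at RT, then streptavidin donor/nickel chelate acceptor beads (10 ug/mL) for 30 min.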
# L3MBTL1 inh: L3MBTL1 (human) inhibition; Q9Y468; Potency, µM (doses to about 57.1 µM), for inactives: top-dose activity, negative = inhibition, usual class: inhibitors; actives 0.66% (n = 230,000); AlphaScreen L3MBTL1–H3K9me1 peptide binding; AID 485360; also: % is scaled to controls: 0 for no effect and ±100 for the full control effect; nearly all actives have a fitted effect of over 60% in size
#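 AlphaScreen assay: L3MBTL1 (50 nM final) was preincubated 30 min at room temperature with biotinylated H3(1-15)K9me1 peptide (75 nM final), then 30 min with library compounds; streptavidin donor and nickel chelate acceptor beads (10 ug/mL final) added, 30 min dark.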
# * hit, by the source's call; u = inconclusive; x = not tested or not shown; ! = not active in a repeat; [ ] = remark or other dose. Hits are enriched below; roughly 12% of the tested compounds scored in any of these assays. Calls follow the shape of the dose curve; as a rule, active = well fitted curve in the direction sought with a large enough effect; inconclusive = small, poorly fitted or top-dose-only effect, or another doubt; inactive = no such curve, though single readings can be large; an effect the other way counts as inactive or inconclusive. Potency is read from the fitted curve at half-maximal effect.
SMILES,Sfp PPTase inh,BAZ2B inh,JMJD2A Tudor,G9a inh,HP1b binding inh,L3MBTL1 inh
O=C(NCc1cccs1)c1ccc(Cn2c(SCc3ccccc3)nc3cccnc32)cc1,x,-7%,-27%,-23%[59 µM],6%,x
O=C1c2cccc3cccc(c23)C(=O)N1/N=C/c1ccc(O)cc1O,27%,6%,-26%,8%[59 µM],18%,-9%
CCc1nnc(NC(=O)CCS(=O)(=O)Cc2ccccc2)s1,13%,-17%,-18%,50µM*,-9%,x
CCNc1ccc(Br)cc(C(=O)/C=C/c2ccc3c(c2)OCO3)c1=O,-81%,22µM*,45µM*,x,20µM*,20µM*
Cc1oc(/N=C/c2ccccc2O)c(C#N)c1C,-27%,12%,-13%,-124%,30%,-13%
Cc1ccc(C)c(Nc2nc(NCc3ccco3)nc3nccnc23)c1,x,x,-14%,x,67%,x
COc1ccccc1NC(=O)C(Cc1ccccc1)NS(=O)(=O)c1cccc2nsnc12 (stereo not given),x,x,u,-23%[59 µM],-3%,x
COc1cc(NC(=S)Nc2cccnc2)cc(OC)c1,u,-25%,-10%,16µM*,-16%,-2%
CCCc1nn2c(=O)cc(CSCC(=O)Nc3nnc(CC)s3)nc2s1,2%,-6%,-18%,-4%[0.501 µM],46%,x
Cc1ccc(Nc2nnc(SCC(=O)NC(Cc3c[nH]c4ccccc34)C(=O)O)s2)cc1 (stereo not given),-13%,50µM*,-23%,13µM*,1%,-6%
O=C(C1=C(O)C(=O)N(CCN2CCOCC2)C1c1ccco1)c1cc2ccccc2o1 (stereo not given),8%,u,-4%,32µM*,54%,x
C/C(=N\Nc1ccc(Cl)cc1)c1ccccn1,0%,u,u,3.5µM*,-7%,x
COc1ccc(N2C(=O)CC(Cc3ccc(Br)cc3)C2=O)cc1 (stereo not given),2%,7%,5%,x,33%,20%
Cc1ccc(-c2cc(C(=O)Nc3ccc(S(=O)(=O)Nc4onc(C)c4C)cc3)c3ccccc3n2)cc1,21%,50µM*,u,45µM*,u,-3%
CCOC(=O)Nc1cccnc1Sc1ccc(Cl)cc1,x,x,1%,x,2%,x
CCOC(=O)c1sc(NC(=O)c2c(-c3ccccc3)c(-c3ccccc3)nn(C)c2=O)nc1C,x,-36%,u,u,-7%,x
O=C(O)CC12CC3CC(C1)CC(n1ncc(NCc4ccccc4Cl)c(Cl)c1=O)(C3)C2,-17%,-10%,-6%,u,24%,10%
O=C(O)c1ccc(N/N=C/c2ccc(OC(=O)c3cccc(Cl)c3)cc2)cc1,40µM*,50µM*,-19%[11.4 µM],2%[12.7 µM],u,x
Cc1[nH]c2ccccc2c1C(=O)COC(=O)c1ccccc1O,x,x,-1%,x,15%,2%
O=C(/C=C/c1ccc[nH]1)c1ccccc1,56µM*,u,18µM*,u,-23%,-20%
CCNC(=S)NN=C1CCC(C(C)(C)C)CC1 (stereo not given),50µM*,79µM*,-29%,u,-8%,x
O=C(O)c1cc(S(=O)(=O)Nc2cccc3ccccc23)c(Cl)cc1Cl,-12%,-38%,79µM*,56µM*,-12%,x
CC(C)C(=O)Nc1sc2c(c1C(N)=O)CCN(Cc1ccccc1)C2,0%,4%,-17%,71µM*,18%,3%
C=CCOc1c(/C=N\NC(N)=O)cccc1OC,5%,-12%,-5%,x,45%,9%
O=C(Cn1c(=O)n(-c2ccc(Cl)cc2)c(=O)c2sc3ccccc3c21)NC1CCCCC1,x,-30%,-17%,7%[59 µM],17%,x
CCOC(=O)c1cccc(NC(=O)N2CC(CC)Sc3ccccc32)c1 (stereo not given),x,1%,-6%,6%[59 µM],29%,x
